Screening results deposited in PubChem BioAssay by National Center for Advancing Translational Sciences (NCATS).
Sampled rows, rich in hits. Any-hit rate of the full collection: about 15%.
RORg inh: qHTS for inhibitors of ROR gamma transcriptional activity; Nuclear receptor ROR-gamma (Mus musculus), P51450; Drosophila S2 Gal4-RORgamma UAS-luciferase reporter, 20 h; 310,000 compounds, 5.4% hits; Potency, µM (doses to about 53.6 µM), inactives show top-dose activity change, negative = inhibition, hits mostly inhibitors; AID 2551, 2010; further: nearly all actives have a fitted effect of over 60% in size
Target sequence (P51450 whole entry, looked up, the tested form may be a part): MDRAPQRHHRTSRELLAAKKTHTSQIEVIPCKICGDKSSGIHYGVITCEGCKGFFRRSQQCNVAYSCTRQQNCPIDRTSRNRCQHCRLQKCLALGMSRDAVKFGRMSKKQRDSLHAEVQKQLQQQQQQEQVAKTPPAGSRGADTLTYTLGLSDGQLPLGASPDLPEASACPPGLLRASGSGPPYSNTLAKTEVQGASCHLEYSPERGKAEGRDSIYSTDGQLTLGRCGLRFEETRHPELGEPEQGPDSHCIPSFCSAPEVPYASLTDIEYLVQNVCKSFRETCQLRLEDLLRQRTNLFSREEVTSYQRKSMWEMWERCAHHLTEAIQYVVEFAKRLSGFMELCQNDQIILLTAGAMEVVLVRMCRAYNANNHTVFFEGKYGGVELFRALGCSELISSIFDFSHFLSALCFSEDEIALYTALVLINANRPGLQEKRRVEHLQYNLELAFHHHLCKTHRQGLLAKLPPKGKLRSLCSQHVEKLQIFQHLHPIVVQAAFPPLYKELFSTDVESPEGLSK
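Luciferase reporter read in Schneider cells carrying Gal4-RORγ (mouse) and UAS-Photinus luciferase; cells given compound 1 h before 700 uM copper sulfate induction, then incubated 20 h at ambient temperature.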
12-LOX inh: Primary qHTS assay for inhibitors of human arachidonate 12S-lipoxygenase (ALOX12): Round 2; 580,000 compounds, 1.1% hits; AID 1671190, 2021; Potency, µM (titrated, usually from 108 µM), without a hit: at the highest dose activity change, negative = inhibition, most hits filed as inhibitors; purified 12hLO, xylenol orange hydroperoxide absorbance
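Purified human 12hLO at 150 nM in 25 mM Hepes, 0.01% Triton X-100, pH 7.0, preincubated 15 min at room temperature with compound. Reaction started with 40 uM arachidonic acid, 30 min at room temperature. Hydroperoxide measured by Fe-xylenol orange, 573/405 nm absorbance ratio.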
Gal4-VP16 FLuc: VP16 counterscreen qHTS for inhibitors of ROR gamma transcriptional activity. Drosophila S2 Gal4-VP16 UAS-luciferase, luminescence, 20 h. Potency, µM (series often up to 53.6 µM), inactives show at the highest dose activity, negative = inhibition, usual class: inhibitors. 310,000 compounds, 3.5% hits. AID 2546, 2010;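 further: Gal4-VP16 expression switched on by copper sulfate through the metallothionein promoter; nearly all actives have a fitted effect of over 50% in size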
TDP1 cell CPT: qHTS for Inhibitors of human tyrosyl-DNA phosphodiesterase 1 (TDP1): qHTS in cells in presence of CPT. Potency, µM (top dose mostly 46.2 µM), inactives show at the highest dose activity change, negative = growth inhibition, usual class: inhibitors. chicken DT40 Tdp1-/-;hTDP1 cells + 20 nM CPT, ATP luminescence, 48 h. AID 686979, 2013. 420,000 compounds, 12% hits; further: nearly all actives have a fitted effect of over 55% in size
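Cell growth measured by CellTiter-Glo luminescence after a minimum 48 h, 37 C compound exposure with 20 nM CPT in Tdp1-knockout DT40 cells stably expressing hTDP1, seeded 400/well; qHTS titration format.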
ELG1 DNA repair: qHTS screen for small molecules that inhibit ELG1-dependent DNA repair in human embryonic kidney (HEK293T) cells expressing luciferase-tagged ELG1; HEK293T ELG1-luciferase reporter, luminescence, 16 h; DNA damage induced by 5-fluorouridine; Potency, µM (titrated, usually from 46.1 µM), for the others: at the highest dose activity change, negative = inhibition, usual class: inhibitors; 330,000 compounds, 2.3% hits; AID 504467, 2011; further: nearly all actives have a fitted effect of over 55% in size
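Step one: seed 2,000 cells per well. Step two: pin-transfer compound or DMSO alongside 5-fluorouridine. Step three: incubate 16 hr, 37 °C, 5% CO2. Step four: add ONE-Glo, wait 30 min, read luminescence.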
TDP1 cell noCPT: qHTS for Inhibitors of human tyrosyl-DNA phosphodiesterase 1 (TDP1): qHTS in cells in absence of CPT; DT40 Tdp1-/- hTDP1 cells, no CPT, ATP luminescence, 48 h; Potency, µM (series often up to 46.2 µM), for the others: at the highest dose activity change, negative = growth inhibition, usual class: inhibitors; 420,000 compounds, 15% hits; AID 686978, 2013; further: nearly all actives have a fitted effect of over 55% in size
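Chicken DT40 Tdp1-/- cells complemented with human TDP1, screened without camptothecin (DMSO vehicle only), 400 cells/well. Compounds pin-transferred, cells incubated at 37 °C for at least 48 hr. Growth read as ATP-dependent luminescence (CellTiter-Glo, 30 min at RT).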
The depositor's hits bear a star; ? = inconclusive; · = no result given; ! = not active in a repeat; [ ] = remark or other dose. The call rests on the fitted dose curve; in most records, active means well fitted curve in the direction sought with a large enough effect; inconclusive means small, poorly fitted or top-dose-only effect, or another doubt; inactive means no such curve, though single readings can be large; an effect the other way counts as inactive or inconclusive. On the % scale 0 is the no-effect control and ±100 the full control effect; potency means the concentration at half of the fitted maximal effect.

SMILES | RORg inh | 12-LOX inh | Gal4-VP16 FLuc | TDP1 cell CPT | ELG1 DNA repair | TDP1 cell noCPT
Cc1noc(C)c1-c1ccc2ncnc(NC3CC3)c2c1 | -25% | ? | -16% | ? | · | 21µM*
CCCc1nc(C)n2ccn(Cc3cccc(C#N)c3)c(=O)c12 | · | 38% | · | · | · | ·
COc1ccc(Nc2nc(NCCN3CCOCC3)nc(Nc3ccc(OC)cc3)n2)cc1 | -20% | ? | -3% | 11µM* | ? | 14µM*
NC(=O)CNC(=O)[C@@]1(O)C[C@@H](O)[C@H](O)[C@@H](NC(=O)Nc2ccc(OC(F)(F)F)cc2)C1 | · | 3% | · | · | · | ·
CN1CCN(c2oc(-c3cccs3)nc2C#N)CC1 | · | -15% | · | · | · | ·
COC(=O)CCn1c(C)cc(C(=O)COc2ccccc2C(N)=O)c1C | -8% | 2% | ? | 21µM* | -12% | 23µM*
Cn1nc(-c2ccc(OCC(=O)Nc3ccccc3)cc2)c2ccccc2c1=O | 18% | -3% | -2% | 23µM* | ? | 26µM*
O=C(Oc1ccccc1)N1CCC2(CCCN(c3ncccn3)C2)CC1 | ? | 0%[57.4 µM] | 8% | -25% | · | 18µM*
CN(CC(=O)Nc1ccccc1Br)C(=O)c1ccccc1OCc1ccc(Cl)cc1 | · | 8% | · | ? | · | 18µM*
S=C(NCCc1cccc(Cl)c1)NCc1ccccc1 | 8.9µM* | · | ? | · | 15% | ·
CNC(=O)c1cn2c(n1)CN([S+](=O)([O-])c1cccc(C(F)(F)F)c1)CC2 | · | 7%[6.33 µM] | · | · | · | ·
Cc1nc(NC(=O)c2ccccc2)sc1-c1csc(Nc2cccc(F)c2)n1 | 18% | · | -24% | · | ? | ·
CCn1nc(C)c2c(-c3ccccc3)cc(=O)n(C(C)C(=O)Nc3ccc(OC)c(OC)c3)c21 (stereo not given) | · | ? | · | 10µM* | · | 16µM*
CCN1C(=O)/C(=C\C=C2/C=CC=CN2CC)SC1=S | 8.9µM* | ? | ? | ? | ? | 29µM*
COc1ccc(/C=C2\SC(=S)N(CCCC(=O)Nc3cc(C)on3)C2=O)cc1OC | 2µM* | -26% | 5µM* | 2% | 7.3µM* | -19%
CN1OC[C@@H]2CN(Cc3cc(Cl)cc(Cl)c3)[C@H](c3cccc(Br)c3)C[C@@H]21 | · | -5% | · | ? | · | 21µM*
C=C1C(=O)C=C2CN(C(=O)c3ccccc3)[C@@](Cc3ccc(OC)cc3)(C(=O)OC)[C@@H]12 | 4µM* | · | 0.71µM* | · | · | ·
CC(C)(C)OC(=O)N1CCC(c2c(C(=O)NCc3ccccc3)cnn2-c2ccc(F)cc2)CC1 | · | -11% | · | 23µM* | · | 18µM*
O=C(C1CC=CC1)N1CCc2nn(Cc3ccccc3)c(=O)n2CC1 | · | 37% | · | · | · | ·
O=C(CCc1nc2sc3c(c2c(=O)[nH]1)CCC3)NCc1ccccc1OC(F)(F)F | · | 1% | · | · | · | ·
CCCCn1cnc2c1c(=O)[nH]c(=O)n2CCC | · | -24% | · | · | · | ·
CCOC(=O)c1oc2ccc(S(=O)(=O)NCC3Cn4cccc4C(=O)N3C)cc2c1C (stereo not given) | · | 35µM* | · | · | · | ·
CCN(CC)CCOc1ccc2nc(N(C)C)sc2c1 | -6%[10 µM] | 0% | 3% | ? | 16% | ?
COc1ccc(C(=O)N2CC3CC(C2)[C@H]2CCCC(=O)N2C3)c(C)c1 (stereo not given in full) | · | 34% | · | · | · | ·
CCOC(=O)c1cc2occc2n1CC(=O)Nc1ccc(OC)cc1OC | 28% | -27% | 22% | 23µM* | -20% | ?
SMILES | RORg inh | 12-LOX inh | Gal4-VP16 FLuc | TDP1 cell CPT | ELG1 DNA repair | TDP1 cell noCPT
Cc1ccc(C)c(CSc2nc3ccncc3n2Cc2nc(-c3ccccc3Cl)oc2C)c1 | · | -18% | · | 21µM* | · | ?
COc1ccc(C(=O)Nc2ccccc2C(=O)N/N=C/c2ccccn2)cc1OC | 1.3µM* | 13% | 3.2µM* | 4.6µM* | ? | 6.5µM*
S=C(NCc1ccc(Cl)cc1)Nc1ccccc1Cl | 13µM* | 2% | ? | ? | 6% | ?
O=c1cc(-c2ccccc2)[nH]c2nc3ccccc3n12 | ? | -14% | -34% | 9.2µM* | ? | 9.2µM*
CCOC(=O)C1=NNC(C(=O)c2ccc(C)cc2)C1c1ccc(C)cc1 (stereo not given) | 8% | ? | -7% | ? | 12% | 16µM*
Cc1ccc(C)c(Nc2cc(C)nc3ccccc23)c1 | · | 0% | · | 15µM* | · | 16µM*
CN(C)c1cccc(-c2cnc(Nc3ccncc3)c3c2CCO3)c1 | · | 51%[176 µM] | · | · | · | ·
CC(=O)C(Sc1ccc2nnc(-c3ccc(F)cc3)n2n1)C(C)=O | ? | ? | -20% | ? | -22% | -28%
CCNC(=O)C(C)NC(=O)CCc1ncc(-c2ccc(CC(C)C)cc2)o1 (stereo not given) | · | 4% | · | · | · | ·
O=C(Nc1ccc(Cl)c(-c2nc3cnccc3o2)c1)c1cc2ccccc2o1 | · | -12% | · | · | · | ·
Cc1cccc(NC(=O)c2ccc(F)c(S(=O)(=O)NCc3ccco3)c2)c1 | 26% | ? | 5% | ? | -2% | ?
COc1ccccc1N1CCN(C(=O)/C=C/c2cccs2)CC1 | 36% | -10% | -11% | ? | 29% | ?
O=C1CCCc2ccccc2N1Cc1ccccc1 | 10% | 8% | 0% | 13µM* | 3% | 12µM*
Cc1ccccc1NC(=O)CCn1nc(-c2ccc(Cl)cc2)c2ccccc2c1=O | · | -24% | · | ? | · | -28%
COc1ccc(-c2coc3cc(OCC(=O)NC(C)c4ccccc4)ccc3c2=O)cc1OC (stereo not given) | · | -11% | · | · | · | ·
CCNC(=S)N(CCc1c(C)[nH]c2ccc(C)cc12)Cc1cccnc1 | -1% | 31% | 7% | ? | -2% | 29µM*
O=C(CCCNS(=O)(=O)c1cccs1)N1CCN(c2cccc(Cl)c2)CC1 | 33% | ? | -5% | ? | 23µM* | ?
